A selection: hits, their analogues and other compounds. The true share with any hit is near 8.6%.
LASV entry inh – inhibitors of Lassa virus binding or entry into cells; Potency, µM (doses to about 49.2 µM), inactives show at the highest dose activity change, negative = inhibition, usual class: inhibitors; 18,000 tested, 4.1% active; AID 720533; Lassa virus pseudotyped entry inhibition, cell-based qHTS
Marburg entry – blocks Marburg virus binding or cell entry; Marburg virus pseudotype entry/binding inhibition, cell-based; Potency, µM (top dose mostly 49.2 µM), inactives show at the highest dose activity change, negative = inhibition, hits mostly inhibitors; 18,000 tested, 6.5% active; AID 720532
Starred values were filed as active, the others as inactive; [ ] = another dose, or the depositor's remark. Calls follow the shape of the full dose curve; tested in HEK293 cells. % is scaled to controls: 0 for no effect and ±100 for the full control effect; potency is read from the fitted curve at half-maximal effect.

Screening N=c1ccn2c(n1)OCC1C2O[C@@H](O)[C@H]1O (stereo partly drawn) returned LASV entry inh inconclusive and Marburg entry 14.1µM*.
For CC(C)C[C@H](NC(=O)[C@H](Cc1ccccc1)NC(=O)[C@@H]1CCCN1C(=O)[C@H](CC(=O)O)NC(=O)[C@@H]1CCC(=O)N1)C(=O)N[C@@H](CCCN=C(N)N)C(=O)N[C@@H](Cc1ccccc1)C(N)=O the results were LASV entry inh -3.4% and Marburg entry 4.3%.
For C=C(COC)C1=CCC(C(=O)OC)(C(=O)OC)[C@@H](C[N+](=O)[O-])c2ccccc21 the results were LASV entry inh -0.9% and Marburg entry -14.4%.
For COc1ccc(C(CCN2CCOCC2)c2c(OC)cc(OC)c3c(-c4ccccc4)cc(=O)oc23)cc1 (stereo not drawn) the results were LASV entry inh inconclusive and Marburg entry 22.4µM*.
CC(C)C[C@H](NC(=O)[C@@H](O)[C@H](N)Cc1ccccc1)C(=O)O was read as LASV entry inh inconclusive and Marburg entry -10.0%.
`COc1cccc(CNC(=O)c2c(OC)cc(=O)n3c2CCN(C(=O)C2CC24CCCCC4)CC3)c1` (stereo not drawn) gave LASV entry inh -12.5% and Marburg entry -18.5%.
COC(=O)NC(c1ccccc1)c1c[nH]c2ccc(OC)cc12 (stereo not drawn) was read as LASV entry inh 1.9% and Marburg entry 1.3%.
Screening c1cc(CN2CCCCC2)cc(OCCCNc2nc3ccccc3s2)c1 returned LASV entry inh inconclusive and Marburg entry 15.8µM*.
CCN1CCN(C(=O)c2cc(NC(=O)COC)cc3nc(-c4ccncc4)n(C)c23)CC1 was read as LASV entry inh -14.8% and Marburg entry 4.1%.
`CC(NCCC(c1ccccc1)c1ccccc1)c1ccccc1` (stereo not drawn) gave LASV entry inh inconclusive and Marburg entry 11.2µM*.
Screening CCOc1ccccc1CN1CCCC(c2nc(C)ncc2-c2ccc(F)cc2)C1 (stereo not drawn) returned LASV entry inh -14.5% and Marburg entry 10µM*.
For Cc1cc2c(c(=O)n1-c1ccccc1)[C@H]1O[C@](c3ccsc3)(Cc3ccccc31)O2 the results were LASV entry inh -16.8%[8.59 µM] and Marburg entry inconclusive.
`C[N+](C)(CCOc1ccccc1)Cc1cccs1` gave LASV entry inh -16.8% and Marburg entry 13.4%.
For COC(=O)C1(C(=O)OC)CC(CO)C(=O)[C@@H]1c1ccccc1 (stereo partly drawn) the results were LASV entry inh 3.4%[8.59 µM] and Marburg entry -8.4%[8.59 µM].
`COCCN1C(=NCC(C)C)NC(c2ccccc2)C(C(=O)OC)=C1C` (stereo not drawn) gave Marburg entry 28.6%[8.59 µM].
Screening CCCCc1oc2ccc(NS(C)(=O)=O)cc2c1C(=O)c1ccc(OCCCN(CCCC)CCCC)cc1 returned LASV entry inh 12.6µM* and Marburg entry 6.31µM*.
C#CC(C)OC(=O)Nc1cccc(Cl)c1 (stereo not drawn) was read as LASV entry inh -6.3% and Marburg entry 0.4%.
Screening O=C(c1ccoc1)N1CCOc2ccc(CN3CCC(Oc4cccnc4)CC3)cc2C1 returned LASV entry inh -8.7% and Marburg entry 1.3%.
For COc1cccc(-c2nc3cc4c(cc3cc2CN(C(=O)c2cccs2)C2CC2)CCC4)c1OC the results were LASV entry inh 12.6µM* and Marburg entry inconclusive.
Screening C=CCc1ccc(OC)cc1 returned LASV entry inh 6.31µM* and Marburg entry 6.31µM*.
`Cc1ccc2[nH]c(-c3cccc(F)c3)cc(=O)c2c1` gave LASV entry inh 9.3% and Marburg entry inconclusive.
C[C@H](O)CON1C(=O)c2ccccc2C1=O was read as LASV entry inh -1.0% and Marburg entry 5.5%.
Nc1ccc(Cl)cc1 was read as LASV entry inh inconclusive and Marburg entry -1.2%[107 µM].
For COc1cc(OC)c(OC)cc1CN1CCCC(c2nc(C)ncc2-c2ccc(F)cc2)C1 (stereo not drawn) the results were LASV entry inh -13.2% and Marburg entry 11.2µM*.
O=S1(=O)N[C@H](Cc2ccccc2)COc2cc(NCCO)ccc21 was read as LASV entry inh 15.8% and Marburg entry 20.2%.
Screening COc1cc(OC)c2c(-c3cccc(-c4ccc(N(C)C)cc4)c3)cc(=O)oc2c1 returned LASV entry inh inconclusive and Marburg entry 3.55µM*.
Fc1ccc([C@H]2CCNCC2COc2ccc3c(c2)OCO3)cc1 (stereo partly drawn) was read as LASV entry inh -14.2% and Marburg entry 10µM*.
`C[C@H](Cc1ccccc1)Nc1ncnc2c1ncn2[C@@H]1O[C@H](CO)[C@@H](O)[C@H]1O` gave LASV entry inh 13.3% and Marburg entry 34.7%.
`Nc1nc(-c2nn(Cc3ccccc3F)c3ncccc23)ncc1C1CC1` gave LASV entry inh 0.891µM* and Marburg entry 0.562µM*.
For CCSC[C@H](NC(=O)[C@H](C)NC(=O)[C@@H](N)Cc1ccc(O)cc1)C(=O)N[C@@H](CC(=O)O)C(=O)N[C@H](C(=O)N[C@@H](C)C(=O)N[C@H](C(=O)N[C@@H](CSCC)C(=O)N[C@H](C(=O)N[C@H](C(=O)N[C@@H](Cc1cnc[nH]1)C(=O)N[C@@H](CCCNC(=N)N)C(=O)N[C@@H](CC(C)C)C(=O)N[C@@H](C)C(=O)NCC(=O)N[C@@H](CC(C)C)C(=O)N[C@@H](CC(C)C)C(=O)N[C@@H](CO)C(=O)N[C@@H](CCCNC(=N)N)C(=O)N[C@@H](CO)C(=O)NCC(=O)NCC(=O)N[C@H](C(=O)N[C@H](C(=O)N[C@@H](CCCCN)C(=O)N[C@@H](CC(N)=O)C(=O)N[C@@H](CC(N)=O)C(=O)N[C@@H](Cc1ccccc1)C(=O)N[C@H](C(=O)N1CCC[C@H]1C(=O)N[C@H](C(=O)N[C@@H](CC(N)=O)C(=O)N[C@H](C(=O)NCC(=O)N[C@@H](CO)C(=O)N[C@@H](CCCCN)C(=O)N[C@@H](C)C(=O)N[C@@H](Cc1ccccc1)C(N)=O)C(C)C)[C@@H](C)O)C(C)C)C(C)C)C(C)C)[C@@H](C)O)C(C)C)[C@@H](C)O)[C@@H](C)O the results were LASV entry inh 3.5% and Marburg entry 13.2%.
`CCCCCC#CC[C@@H](O)/C=C/C=C/C=C\[C@@H](O)CCCC(=O)O` gave LASV entry inh -5.1% and Marburg entry 0.7%.
C=C1C(=O)O[C@@H]2[C@H]3O[C@]3(C)CC/C=C(\C)CC[C@@H]12 was read as LASV entry inh 4.47µM* and Marburg entry 3.98µM*.
`CCN(CC)CCNC(=O)c1c(C)[nH]c(/C=C2\C(=O)Nc3ccc(F)cc32)c1C` gave LASV entry inh inconclusive and Marburg entry 8.91µM*.
N=c1ccn2c(n1)OC1C(O)C(CO)OC12 (stereo not drawn) was read as LASV entry inh inconclusive and Marburg entry 0.708µM*.
`COc1ccc(COc2cc(-c3cccc(OC)c3)nc3ccc(NC(C)=O)cc23)cc1` gave LASV entry inh -13.8% and Marburg entry 11.2%.
For CC1(C)CN(CCc2ccccc2)C(=O)[C@@H]1CC(=O)Nc1ccc(Br)cc1 the results were LASV entry inh -5.4% and Marburg entry -5.3%.
`CC(NN)c1ccccc1` (stereo not drawn) gave LASV entry inh -2.5% and Marburg entry 14.8%.
